High-throughput results deposited in PubChem BioAssay by National Center for Advancing Translational Sciences (NCATS).
Pf growth 48h – inhibits P. falciparum growth in the first generation, 48 h; P. falciparum luciferase growth in erythrocytes, 48 h; Potency, µM (doses to about 28.7 µM), usual class: inhibitors; actives 5.9% (n = 310,000); AID 504832
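Erythrocytes infected with P. falciparum carrying an integrated firefly luciferase reporter (2% hematocrit, 0.1% parasitemia final) were exposed to compounds in RPMI 1640 with 0.5% Albumax at 37 C, 5% CO2. Growth inhibition was scored as reduced luminescence.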
Cycloheximide cs – affects cycloheximide protein synthesis inhibition readout, counter-screen | AID 2314 | max response, % | actives 12% (n = 300,000) | cell reporter, cycloheximide protein synthesis inhibition counterscreen; in the data active means max response mostly above about 13%, no sharp cut-off; inactive means mostly below about 14%; further: read at 38.3 µM for the half of the compounds with a filed dose
Pf growth 96h – P. falciparum growth inhibition at 96 hour, primary screen for plastid delayed-death inhibitors; P. falciparum luciferase reporter growth, 96 h; Potency, µM (highest dose often 28.7 µM), usual class: inhibitors; actives 6.9% (n = 320,000); AID 504834
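Cell-based qHTS: luciferase-tagged P. falciparum in erythrocytes (2% hematocrit, 0.05% parasitemia final) incubated with compounds for 96 hours, 37 C, 5% CO2; luciferase detection reagent then added and luminescence measured.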
AMA1-RON2 inh – AMA1-RON2 (P. falciparum) interaction inhibition | AlphaScreen AMA1-biotinylated RON2 peptide binding | Potency, µM (titrated, usually from 58.2 µM), usual class: inhibitors | actives 0.2% (n = 360,000) | AID 720542; further: nearly all actives have a fitted effect of over 45% in size
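AMA1 (3D7) with his tag at 25 nM final met compounds first, then biotinylated RON2 peptide at 25 nM; detection used donor plus acceptor beads, 10 µg/mL apiece, read by AlphaScreen after 30 min at room temperature.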
Shiga inhibitor – blocks Shiga toxin action in Vero cells. Vero cells, Shiga toxin protein synthesis inhibition reporter. inhibition, % at 38.7 µM. actives 9.2% (n = 290,000). AID 2315; in the data active means inhibition mostly above about 28%, no sharp cut-off; inactive means mostly below about 43%
SARS PLP yeast – inhibitors of SARS-CoV papain-like protease in yeast. actives 0.19% (n = 330,000). Potency, µM (highest dose often 32.9 µM), actives largely listed as activators. S. cerevisiae expressing SARS-CoV PLpro, growth rescue. AID 485353; calls by dose curve; further: nearly all actives have a fitted effect of over 55% in size
Large screens that a line does not name were inactive. Sampled rows, rich in hits. Any-hit rate of the full collection: about 19%. Unless noted, the call rests on the fitted dose curve; in most records, active means well fitted curve in the direction sought with a large enough effect; inconclusive means small, poorly fitted or top-dose-only effect, or another doubt; inactive means no such curve, though single readings can be large; an effect the other way counts as inactive or inconclusive.

COC(=O)Cn1c(=O)oc2ccc(C)cc21	none
O=C1NC(=Nc2ccccc2)/C(=C/c2ccco2)S1	Pf growth 48h inconclusive, Pf growth 96h inconclusive
CN1/C(=C\C(=O)c2cccnc2)C(C)(C)c2ccccc21	Cycloheximide cs 15, Pf growth 96h inconclusive
CC(C)[C@H](NS(=O)(=O)c1ccccc1)C(=O)OCC(=O)N1N=C(c2ccc(Cl)cc2)CC1c1ccco1 (some centres not stated)	Pf growth 48h inconclusive, Pf growth 96h inconclusive
COc1cccc2c1C(=O)c1c(O)c3c(c(O)c1C2=O)C[C@](O)(C(=O)CO)C[C@@H]3O[C@H]1C[C@H](N)[C@@H](O)[C@H](C)O1	none (no result: Cycloheximide cs, AMA1-RON2 inh, Shiga inhibitor, SARS PLP yeast)
Cc1cc2nc3ccc(=[N+](C)C)cc-3sc2cc1N	Pf growth 48h 0.037µM, Cycloheximide cs 35.6, Pf growth 96h 0.0329µM, Shiga inhibitor 47.7
C[C@H](CO)N1C[C@H](C)[C@@H](CN(C)Cc2ccc(Oc3ccccc3)cc2)Oc2c(NS(=O)(=O)c3cn(C)cn3)cccc2C1=O	none (no result: Pf growth 48h, Cycloheximide cs, Pf growth 96h, Shiga inhibitor)
CCc1nc2c(OCC3COc4ccccc4O3)cccn2c1N(C)C(=O)c1ccccc1F (configuration not stated)	none (no result: Pf growth 48h, Cycloheximide cs, Pf growth 96h, Shiga inhibitor, SARS PLP yeast)
C/C(=N\NC(=O)c1csc2ccccc12)c1ccc(O)cc1	Cycloheximide cs 17.7 (no result: Pf growth 96h)
O=C(NCc1ccc2c(c1)OCO2)C1CC(=O)N(c2ccc(Cl)cc2)C1 (configuration not stated)	none
O=C1c2ccccc2NC(c2ccc(-c3ccc(F)cc3)o2)N1O (configuration not stated)	none (no result: Cycloheximide cs, AMA1-RON2 inh, Shiga inhibitor)
c1ccc(OCc2nc3c4c(ncn3n2)-c2ccccc2CC42CCCC2)cc1	Pf growth 48h 13µM
COc1ccccc1OCc1nc(C#N)c(N2CCCC2)o1	Cycloheximide cs 27, Shiga inhibitor 49
O=C(c1cc2cc(Cl)ccc2o1)N1CCCC1	Pf growth 48h inconclusive, Cycloheximide cs 49, Pf growth 96h inconclusive, Shiga inhibitor 89
COC(=O)C1=CN(c2cc(C)cc(C)c2)C=C(C(=O)OC)C1c1cccc(F)c1	Pf growth 48h 12µM, Pf growth 96h inconclusive
COc1ccccc1NC(=O)CN1CCN(C2c3ccccc3-c3ccccc32)CC1	Pf growth 48h 13µM, SARS PLP yeast inconclusive
CCSc1nnc(NC(=O)c2cc3c(s2)CCCC3)s1	none (no result: Pf growth 96h)
CSc1ccccc1NC(=O)CN1CCN(S(=O)(=O)c2ccccc2[N+](=O)[O-])CC1	Pf growth 48h 9.3µM, Pf growth 96h 9.3µM (no result: Cycloheximide cs, Shiga inhibitor)
COCCNC(=S)NNC(=O)c1cc(C2CC2)nc2ccccc12	Pf growth 48h inconclusive
COc1ccccc1CN1CCNC(=O)C1CC(=O)NCc1cn(C)nc1C (configuration not stated)	none
CC(C)c1ccc(Nc2nc(CC(=O)O)cs2)cc1	Cycloheximide cs 49, Shiga inhibitor 108
CSc1ccccc1NC(=O)CN1CCN(c2ccccn2)CC1	Pf growth 48h 7.4µM, Pf growth 96h 8.3µM
Cc1cccc(-n2ncc3c(NCc4ccccc4)ncnc32)c1	Cycloheximide cs 28.6, Shiga inhibitor active
COc1ccc(C2CC(c3ccc(Br)cc3)=NN2C(=O)c2cccnc2)cc1 (configuration not stated)	Pf growth 96h inconclusive
Cc1nc2sc3c(c2c(=O)n1N)CCC3	none
CN(CC(=O)Nc1ccc(Cl)cc1)C(=O)c1ccc(NS(=O)(=O)c2ccc3[nH]c(=O)[nH]c3c2)cc1	Pf growth 96h inconclusive (no result: Cycloheximide cs, Shiga inhibitor)
O=C(Nc1cc2c(cc1Br)OCCO2)c1cccs1	Cycloheximide cs 42, Shiga inhibitor 181 (no result: Pf growth 96h)
O=c1cc(-c2ccccc2)oc2ccc(Br)cc12	none (no result: Pf growth 48h, Cycloheximide cs, Pf growth 96h, Shiga inhibitor)
O=C(c1cc(-c2ccco2)nc2ccccc12)N1CCN(c2ccc(F)cc2)CC1	Pf growth 48h inconclusive, Cycloheximide cs 33, Pf growth 96h 13µM, AMA1-RON2 inh inconclusive, Shiga inhibitor 78
Cc1ccc(NC(=O)CCCNC(=O)c2ccc(Cl)cc2)c(O)c1	Cycloheximide cs 69.0, Shiga inhibitor 91.0
O=C(c1cccnc1)N1CCN(S(=O)(=O)c2ccc(Cl)cc2)CC1	Pf growth 96h 4.1µM
Cc1nc(-c2ccccc2)sc1-c1nc(-c2cccs2)ncc1S(=O)(=O)c1ccccc1	Pf growth 48h inconclusive (no result: AMA1-RON2 inh)
CC(=O)c1cccc(NC(=S)NC(=O)c2ccccc2)c1	Cycloheximide cs 46, Shiga inhibitor 103
Cc1cccc(-n2c(Cc3cc(=O)[nH]c(=O)[nH]3)nnc2SCC(=O)N2CCc3ccccc32)c1	Pf growth 96h inconclusive
CS(=O)(=O)c1ccc(NC(=O)c2ccc3c(c2)S(=O)(=O)N=C2CCCCCN23)cc1	Pf growth 48h inconclusive, Pf growth 96h inconclusive (no result: Cycloheximide cs, Shiga inhibitor)
CCN(CC(=O)Nc1ccccc1C(F)(F)F)C(=O)c1ccccc1OCc1ccc(F)cc1	none (no result: Pf growth 48h, Cycloheximide cs, Pf growth 96h, Shiga inhibitor, SARS PLP yeast)
